# Measured values taken from article PMC4336329 (PLoS ONE, 2015).
# Hit rate of the full screen: of about 310,000 compounds, about 2,200 (0.71%) showed an effect of 50% or more. Effects have a minus sign here. Many of the other results were omitted from the sample, so strong results are more common in it than they were.
# Molecular target: human ether-à-go-go-related gene (hERG) potassium channel (human, UniProt Q12809)
# Assay: primary screen, population patch clamp on CHO cells stably expressing hERG; higher = less effect of the substance
# Chain of human ether-à-go-go-related gene (hERG) potassium channel (Q12809 whole entry, looked up): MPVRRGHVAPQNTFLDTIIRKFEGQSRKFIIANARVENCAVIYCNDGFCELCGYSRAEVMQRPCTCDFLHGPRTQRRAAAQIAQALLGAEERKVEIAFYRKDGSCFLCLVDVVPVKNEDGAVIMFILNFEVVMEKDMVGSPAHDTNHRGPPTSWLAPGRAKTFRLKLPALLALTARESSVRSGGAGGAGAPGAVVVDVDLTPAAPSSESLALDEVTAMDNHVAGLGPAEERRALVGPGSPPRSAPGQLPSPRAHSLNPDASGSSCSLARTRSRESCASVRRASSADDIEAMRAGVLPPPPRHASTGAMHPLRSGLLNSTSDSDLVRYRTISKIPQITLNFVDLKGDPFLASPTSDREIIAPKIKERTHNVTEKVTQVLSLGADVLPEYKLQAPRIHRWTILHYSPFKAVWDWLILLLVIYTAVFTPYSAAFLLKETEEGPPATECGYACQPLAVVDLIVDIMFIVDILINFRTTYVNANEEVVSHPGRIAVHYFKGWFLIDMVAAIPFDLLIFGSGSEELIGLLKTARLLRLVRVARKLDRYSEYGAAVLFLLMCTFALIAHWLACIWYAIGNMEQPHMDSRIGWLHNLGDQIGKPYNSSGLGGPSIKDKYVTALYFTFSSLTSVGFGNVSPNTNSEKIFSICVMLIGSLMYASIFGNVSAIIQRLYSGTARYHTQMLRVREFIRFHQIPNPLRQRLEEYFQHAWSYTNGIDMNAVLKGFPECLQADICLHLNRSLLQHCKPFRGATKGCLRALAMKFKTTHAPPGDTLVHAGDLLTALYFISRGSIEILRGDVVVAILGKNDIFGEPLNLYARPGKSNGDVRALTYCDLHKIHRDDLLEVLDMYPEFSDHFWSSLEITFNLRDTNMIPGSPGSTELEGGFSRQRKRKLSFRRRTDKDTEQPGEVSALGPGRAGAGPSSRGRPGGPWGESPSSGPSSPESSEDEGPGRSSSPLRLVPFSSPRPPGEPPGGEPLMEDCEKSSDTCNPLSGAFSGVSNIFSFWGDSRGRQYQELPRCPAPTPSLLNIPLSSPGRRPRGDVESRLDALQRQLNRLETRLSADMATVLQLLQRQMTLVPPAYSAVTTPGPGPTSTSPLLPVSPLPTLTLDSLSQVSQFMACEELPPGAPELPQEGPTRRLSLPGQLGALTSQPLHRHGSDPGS
row,SMILES,"hERG current change (%, negative = inhibition) at 1uM [%]"
1,O=C(NCc1cc(C(F)(F)F)cc(C(F)(F)F)c1)C1CC(c2ccc(C(F)(F)F)cc2)=NO1 (stereo not shown),18.6
2,O=C(Cc1ccc([N+](=O)[O-])cc1)NCc1ccccn1,12.5
3,COC(=O)c1ccccc1NC(=O)CN1CCN(Cc2ccccc2)CC1,-69.6
4,O=C(CN1CCN(c2ccccc2O)CC1)Nc1ccc([N+](=O)[O-])cc1Br,7.54
5,CCC(=O)N1CCN(CCN=CC2=C(O)CC(c3cccs3)CC2=O)CC1 (stereo not shown),9.17
6,c1ccc(CSc2nnc3c(n2)OC(c2ccco2)Nc2ccccc2-3)cc1 (stereo not shown),14.9
7,C#CCn1c(=NC(=O)c2ccc(Cl)s2)sc2cccc(OC)c21,14.9
8,CCOC(=O)CSc1nc2sc(C(=O)O)c(C)c2c(=O)[nH]1,9.03
9,CC(Oc1ccccc1)C(=O)NC1CCN(Cc2ccccc2)CC1 (stereo not shown),-5.84
10,Cc1[nH]nc2ncc(C(=O)c3cc(Cl)cc(Cl)c3O)cc12,10.1
11,CCCCn1c(=N)n(CC(O)COc2ccccc2)c2ccccc21 (stereo not shown),-68
12,O=C(Cc1ccccc1)N1CCC2(CC1)NCCc1[nH]cnc12,20.4
13,Brc1ccc2c(c1)OCCOCCOc1cc(Br)ccc1OCCOCCOCCO2,-6.77
14,Cc1nc2sc(C(c3cccs3)N3CCN(c4ccccc4)CC3)c(O)n2n1 (stereo not shown),5.92
15,COc1cc(NC(=O)C(C)Oc2ccccc2)c(C(=O)O)cc1OC (stereo not shown),9.7
16,Cc1ccc([N+](=O)[O-])c(OCCCN2CCCCCC2)c1.O=C(O)C(=O)O,-14.5
17,O=C(NCc1ccco1)c1cnc2ccccn2c1=O,5.25
18,COc1ccc(C(F)(F)F)cc1NC(=O)c1nc2nc(C)cc(C(F)F)n2n1,17.2
19,OCC1(Cc2ccccc2C(F)(F)F)CCN(Cc2ccccc2)CC1,3.01
20,Cc1ccccc1CNC1CCCCC1.Cl,2.15
21,O=C(CN(Cc1ccccc1)S(=O)(=O)c1ccc(Cl)cc1)NCC1CCCO1 (stereo not shown),3.41
22,CCCC(O)(CCN1CCOCC1)c1ccc(Cl)cc1 (stereo not shown),6.26
23,O=C(C1CCCN(S(=O)(=O)c2ccccc2)C1)N1CCN(c2ccccc2)CC1 (stereo not shown),-12.7

row,SMILES,"hERG current change (%, negative = inhibition) at 1uM [%]"
1,CC1CCc2nc(NC(=O)Cc3cccs3)sc2C1 (stereo not shown),12.7
2,Cc1cccn2c(=O)c3cc(C(=O)NCc4ccco4)c(=N)n(CCc4ccccc4)c3nc12,-82.2
3,COC(=O)c1sccc1-n1cccc1C(=O)C(=O)N1CCCC1,6.84
4,COc1ccc(NC(=O)CNS(=O)(=O)c2ccc3nc(C)sc3c2)c(OC)c1,1.77
5,Fc1ccc(CNCCc2ccc3c(c2)OCO3)cc1,13.8
6,Cc1nc(C(=O)Nc2cc(Cl)ccc2Cl)nn1-c1cc(OC(C)C)c(Cl)cc1Cl,-0.146
7,CNc1nc(C)nc(-n2nc(C)cc2C)n1,9.5
8,CN(C)CCN(Cc1ccccc1)c1ccccn1.Cl,-19.1
9,CN1CCN(c2nc(-c3ccc(Cl)cc3Cl)nc3ccccc23)CC1,-58.1
10,Cc1cc2oc(=O)cc(CN3CCN(C/C=C/c4ccccc4)CC3)c2cc1O,-67.8
11,N#CC1=C(N)Oc2nc[nH]c(=O)c2C1c1cccs1 (stereo not shown),17.3
12,COc1ccccc1Oc1ccc2c(c1)C(=O)N(c1ccc(Br)c3cccnc13)C2=O,1.75
13,CCN(CC(=O)NCc1ccc(F)cc1)C(=O)CN1CCN(c2ccc(OC)cc2)CC1.O=C(O)C(=O)O,-21.1
14,Cc1ccc(NC(=O)CSc2ccc3nnc(-c4ccccn4)n3n2)cc1,5.84
15,c1ccc2c(c1)OCCOCCOCCO2,13.2
16,CCOC(=O)c1nnc(-c2ccccc2)nc1NC,2.74
17,O=C(O)c1ccc(NS(=O)(=O)c2cc(Cl)ccc2Cl)cc1O,4.19
18,CCN(CC)CCn1c(NC(=O)c2ccc(Cl)cc2)nc2ccccc21,-0.305
19,Cc1cccc(NC(=O)c2c(F)c(F)c(F)c(F)c2F)c1,-0.482
20,Cc1ccc(-n2c(SCC3CNC(=O)O3)nnc2-c2ccccc2)cc1C (stereo not shown),0.305
21,COC(=O)C1=C(c2ccc(-c3ccccc3)c(F)c2)C[C@@H]2CC[C@H]1N2C(=O)NCCc1ccccc1,15.4
22,CCOc1ccc(N2CC(=O)N/C2=N\c2nc(C)cc(C)n2)cc1,-2.01
23,COc1ccc(CCNC(=O)CSc2nc3c(c(=O)n(C)c(=O)n3C)n2C(C)C)cc1OC,-14.5

row,SMILES,"hERG current change (%, negative = inhibition) at 1uM [%]"
1,Cc1csc(NC(=O)CCCc2cccs2)n1,1.69
2,COc1ccc(NC(=O)CSc2nc3ccccc3c(=O)n2CCCN2CCCCC2)c(OC)c1,-27.7
3,CCOC(=O)CNC(=O)/C(=C\c1ccc(F)cc1)NC(=O)c1ccccc1,-11.7
4,Cn1cccc1C(=O)NCC(c1ccc(F)cc1)N1CCOCC1 (stereo not shown),5.02
5,O=C(C1CCCN(S(=O)(=O)c2cccc3cccnc23)C1)N1CCN(c2ccc(F)cc2)CC1 (stereo not shown),-50.1
6,CCN(CC)CCNC(=O)c1[nH]c2ccc(OCc3ccccc3)cc2c1C,-61.3
7,C[C@H](OC(=O)n1ccnc1)[C@@H]1O[C@@]2(C)CCC[C@@H]1O2,15.1
8,CCOC(=O)N1CCN(C(=O)/C(=C/c2cccc3ccccc23)NC(=O)c2ccc(OC)cc2)CC1,-10.5
9,Cc1nc2sc(C(c3cccs3)N3CCN(Cc4ccccc4)CC3)c(O)n2n1 (stereo not shown),-50.1
10,CCCNC(=O)C(Cc1ccc(F)cc1)NC(=O)c1ccc(C#N)cc1 (stereo not shown),-17.5
11,CCCC(=O)Nc1ccc(NC(=O)c2ccccc2F)cn1,11.2
12,CCOC(=O)C1(CCCc2ccccc2)CCN(C2CCCC2)CC1,-66.1
13,O=C(c1cncc(Br)c1)N1CCN(c2ccc([N+](=O)[O-])cc2)CC1,-62.2
14,COc1ccc(NS(=O)(=O)c2ccc(/C=C/C(=O)O)cc2)cc1S(=O)(=O)N1CCOCC1,10.7
15,O=c1c2c(-c3cccs3)csc2ncn1-c1ccc(Br)cc1,-2.84
16,O=C(C1CCCN(S(=O)(=O)c2ccccc2)C1)N1CCN(c2ccc(F)cc2)CC1 (stereo not shown),-62.4
17,CCOC(=O)C1(Cc2cccc(OC)c2)CCN(Cc2cccn2-c2nccs2)CC1,-77.7
18,CCOC(=O)CSc1nc2ccccc2c(=O)n1CC1CCCO1 (stereo not shown),9.44
19,O=C1N(Cc2cccnc2)C[C@@H]2C[C@@H](c3cccc(Oc4ccccc4)c3)N3CCC[C@@]123,-4.79
20,Cc1ccc(Cc2ccc(C(=O)NNC(N)=S)o2)cc1,3.74
21,COc1cccc(NC(=O)CSc2nc3c(sc4ccccc43)c(=O)n2CCCN2CCCC2)c1,-3.14
22,Cc1cc2cc(C(c3nnnn3Cc3ccco3)N3CCCCC3)c(=O)[nH]c2cc1C (stereo not shown),6.29
23,CCOc1ccccc1OCC(=O)OCC(=O)c1c(N)n(CC(C)C)c(=O)n(C)c1=O,-9.86

row,SMILES,"hERG current change (%, negative = inhibition) at 1uM [%]"
1,OCC1(CCc2ccccc2)CCN(Cc2ccccc2Cl)CC1,-54.6
2,COc1cccc(C2=CC(c3cc(OC)ccc3OC)n3nnnc3N2)c1 (stereo not shown),15.2
3,Cn1c(=O)n(C)c2cc(NS(C)(=O)=O)ccc21,8.26
4,CC(NC(=O)C1CCC1)c1ccc2c(c1)OCO2 (stereo not shown),-3.43
5,Cc1ccc(N(CC(O)CN(C)C)S(=O)(=O)c2ccccc2)cc1.Cl (stereo not shown),-62.8
6,COC(=O)c1cc(Br)c(=O)n(-c2ccc(F)cc2)c1,-70.1
7,COc1cc(C(=O)N2CCN(CCCc3ccccc3)CC2)cc(OC)c1OC,3.21
8,Cc1ccc(S(=O)(=O)N(CC(O)CN2CCCCC2)c2ccccc2)cc1.Cl (stereo not shown),-60.5
9,CC(=O)O.NCC(c1ccco1)c1c[nH]c2ccccc12 (stereo not shown),12.2
10,Cc1ncc(CN2CCCC(C(=O)c3sccc3C)C2)s1 (stereo not shown),12.5
11,COc1cc(/C=N\NC(=O)C(C)(C)O)ccc1OC/C=C/c1ccccc1,13
12,CCN1/C(=C(\O)c2ccccc2)C(=O)c2ccccc2S1(=O)=O,13.6
13,Cc1ccc(OCC(=O)N2CCc3ccccc32)cc1,10.7
14,CCCCCn1c(N2CCN(Cc3ccccc3)CC2)nc2c1c(=O)[nH]c(=O)n2C,-77
15,COc1cc(C(CCN2CCCCC2)c2c(OC)cc(OC)c3c(C)cc(=O)oc23)cc(OC)c1OC (stereo not shown),-96.3
16,COc1cc(/C=N/NC(=O)C2CCN(CC(O)COCc3ccccc3)CC2)ccc1O (stereo not shown),-63.6
17,CCC(Cc1ccccc1)NS(=O)(=O)c1csc(C(N)=O)c1 (stereo not shown),22.5
18,COCCCNC(=O)c1cc2c(=O)n(C)c3ccccc3c2n1C,-8.02
19,CC(=O)c1ccc(OCCCC(=O)Nc2cccc(S(=O)(=O)N3CCCCC3)c2)cc1,-3.68
20,C=CCON/C(CCC)=C1\C(=O)CC(C)(C)CC1=NC,18.6
21,CCc1cc(=O)oc2cc(C)cc(OCC(=O)NCCCn3ccnc3)c12,-7.42
22,Cc1c(C(=O)N2CCN(C(=O)c3ccccc3)CC2)oc2ccc(F)cc12,-5.86
